# Screening data as filed in PubChem BioAssay.
# Hits are enriched below; roughly 3% of the tested compounds scored in any of these assays.
# Rv3671c inh = Rv3671c serine protease inhibitors, primary screen, biochemical, fluorescence polarization, M. tuberculosis H37Rv; P9WHR9; inhibition, % at 5.96 µM; 320,000 compounds, 0.048% hits; AID 2606, 2010; in the data active = inhibition above about 38%;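 also: extracellular domain of Rv3671c used as enzyme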
# Target sequence (P9WHR9 whole entry, looked up, the tested form may be a part): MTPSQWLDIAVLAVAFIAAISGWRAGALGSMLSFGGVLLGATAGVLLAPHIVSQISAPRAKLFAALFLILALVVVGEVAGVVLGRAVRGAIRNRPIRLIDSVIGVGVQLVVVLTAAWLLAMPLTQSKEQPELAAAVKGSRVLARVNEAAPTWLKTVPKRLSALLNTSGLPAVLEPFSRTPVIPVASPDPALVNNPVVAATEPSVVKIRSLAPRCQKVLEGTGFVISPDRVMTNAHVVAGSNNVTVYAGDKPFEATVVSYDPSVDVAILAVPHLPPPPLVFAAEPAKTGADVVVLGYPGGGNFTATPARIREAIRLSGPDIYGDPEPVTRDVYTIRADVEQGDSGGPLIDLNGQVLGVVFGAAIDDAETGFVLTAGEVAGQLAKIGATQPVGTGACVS
# GDH-TPI inh = GDH-TPI coupling enzyme inhibitors, primary screen, artefact control for M. tuberculosis FBA inhibitor project, biochemical, absorbance, full deck. GDH-TPI coupled enzyme counterscreen, NADH absorbance. inhibition, % at 4.8 µM. 360,000 compounds, 1.2% hits. AID 588335, 2011; in the data active = inhibition above about 30%
# FadD28 FP inh = inhibitors of FadD28 bisubstrate probe binding, primary screen, biochemical, fluorescence polarization, single point; inhibition, % at 12.5 µM; AID 588549, 2011; 360,000 compounds, 0.22% hits; Mycobacterium tuberculosis FadD28 fatty-acid-AMP ligase; in the data active = inhibition above about 8.5%, passing the limit was not always enough; inconclusive = no clear call, values can overlap the other calls
# Mtb FBA inh = Mtb FBA enzyme inhibitors, primary screen, biochemical, fluorescence, strain H37Rv. 360,000 compounds, 2.3% hits. purified M. tuberculosis FBA, fluorescence read-out. inhibition, % at 1 µM; in the data active = inhibition above about 27%
# BioA inh = M. tuberculosis BioA enzyme inhibitors, primary screen, biochemical, plate reader, single point, HTS. purified M. tuberculosis BioA enzyme. AID 602481, 2012. 7,8-diaminopelargonic acid synthase BioA (Mycobacterium tuberculosis). inhibition, % at 9.99 µM. 360,000 compounds, 0.096% hits; in the data active = inhibition above about 40%; inconclusive = no clear call, values can overlap the other calls
# Hits are given with their value; i = inactive; ? = inconclusive; nt = no result shown; + = active, no number.
SMILES,Rv3671c inh,GDH-TPI inh,FadD28 FP inh,Mtb FBA inh,BioA inh
CN1CCN(C(=O)C[C@H]2CC[C@@H]3[C@H](COC[C@@H](O)CN3C(=O)C3CCCC3)O2)CC1,nt,nt,nt,nt,i
CN(/N=C/c1cccs1)c1cc(=O)n(C)c(=O)[nH]1,i,48,i,i,i
O=C(C[C@H]1C[C@@H]2c3cc(NS(=O)(=O)c4ccc(F)cc4)ccc3O[C@@H]2[C@@H](CO)O1)NCC1CC1,nt,nt,nt,nt,i
CC1(C)CC(=O)C=C(Nc2ccc(S(N)(=O)=O)cc2)C1,i,38.1,i,i,i
CCNC(=O)[C@@H]1[C@@H](CO)[C@@H]2Cn3c(ccc(-c4ccc(F)cc4)c3=O)[C@H]1N2C(=O)C1CC1,nt,nt,nt,nt,i
Fc1ccc2nc(Nc3nc4c(F)cc(F)cc4s3)sc2c1,i,i,i,i,nt
COC(=O)c1cc(CC(=O)c2ccc(O)cc2O)c(C)o1,i,36,i,i,i
CC(C)NC(=O)N(C)C[C@H]1Oc2ncc(C#CCC3CCCC3)cc2C(=O)N([C@H](C)CO)C[C@@H]1C,nt,nt,nt,nt,i
CO[C@H]1CN(C)C(=O)c2ccc(NS(C)(=O)=O)cc2OC[C@H](C)N(Cc2ccccc2)C[C@H]1C,nt,nt,nt,nt,i
COc1ccc(-c2nc(C#N)c(NC(C)C)o2)cc1,i,i,i,190,i
O=C(O)Cn1cc(/C=N/NC(=O)c2cc3cc(Br)ccc3o2)c2ccccc21,i,48,i,i,nt
Cc1csc(NC(=O)/C=C/c2ccc3c(c2)OCO3)n1,i,35,i,i,nt
CCOc1ccc(/C=C/c2nc(C#N)c(NCCCOC)o2)cc1,i,i,i,i,i
O=C(O)c1cccc(Cn2c(Cl)c(/C=N/NC(=O)c3ccccc3O)sc2=O)c1,i,54,i,i,i
CC(=O)c1ccc(N2CCN(C(=S)Nc3cccc(F)c3)CC2)cc1,i,35,i,i,nt
COc1cc(OC)cc(-c2c(C#Cc3ccsc3)c3cc(-c4cc(F)cc(F)c4)ccc3n2C)c1,i,i,i,i,i
COCCNC(=O)c1cc2c(c(-c3cccc(C4=CCCC4)c3)n1)[C@H](CCO)N([S@@](=O)C(C)(C)C)C2,nt,nt,nt,nt,i
Cc1cc(=O)oc(C)c1C(=O)NCc1c(F)cc(F)cc1F,i,36,i,i,nt
Cc1ccc(-c2cc(-c3ccccc3Cl)c(C#N)c(N)n2)o1,i,i,i,i,i
N#Cc1nc(-c2ccc([N+](=O)[O-])cc2)oc1N1CCCCC1,i,i,i,i,i
C[C@@H]1CN([C@@H](C)CO)C(=O)c2cccc(NC(=O)c3nc4ccccc4s3)c2O[C@@H]1CN(C)C(=O)Nc1ccccc1,nt,nt,nt,nt,i
CC(=O)Nc1nc2nc(-c3ccccc3)cc(-c3ccccc3)n2n1,i,i,i,60,i
C[C@H]1CN([C@@H](C)CO)C(=O)c2cc(-c3cccc(C(=O)N(C)C)c3)cnc2O[C@@H]1CN(C)C,nt,nt,nt,nt,i
Cc1oc2cc3oc(=O)c(CC(=O)NCCCC(=O)O)c(C)c3cc2c1C,i,i,i,i,i
CCNC(=O)Nc1ccc2c(c1)C(=O)N(C)[C@@H]1CC[C@@H](CC(=O)Nc3ccccc3)O[C@@H]1CO2,nt,nt,nt,nt,i
SMILES,Rv3671c inh,GDH-TPI inh,FadD28 FP inh,Mtb FBA inh,BioA inh
C[C@@H]1CN([C@@H](C)CO)C(=O)c2cccc(NC(=O)c3cnccn3)c2O[C@H]1CN(C)C(=O)NC1CCCCC1,nt,nt,nt,nt,i
CN(C)c1ccc2c(c1)[C@@H]1C[C@@H](CC(=O)NC3CCCC3)O[C@H](CO)[C@@H]1O2,nt,nt,nt,nt,i
O=C(C[C@H]1CC[C@@H]2[C@H](COC[C@@H](O)CN2C(=O)Nc2ccc3c(c2)OCO3)O1)N1CCN(c2ccccc2)CC1,nt,nt,nt,nt,i
O=C(NCC12CC3CC(CC(C3)C1)C2)c1nc2ncccn2n1,i,i,i,i,nt
CC1=CC=CC2=NC(=O)CC(C)(C(=O)N(CC(=O)NC(C)C)C3CCCC3)N12 (stereo unspecified),i,i,i,128,i
COc1cc(/C=N/NC(=S)NCc2ccco2)cc(OC)c1OC,i,37,i,i,nt
N#Cc1c(-c2ccccc2)cc2nc3ccccc3n2c1N,i,i,i,147.4,nt
N#Cc1ccc(-c2ccc([C@@H]3[C@H]4CN(S(=O)(=O)c5ccccc5)CCCCN4[C@H]3CO)cc2)cc1,nt,nt,nt,nt,i
N#C/C(C(=O)N1CCCCC1)=C1\Nc2ccccc2S1,i,54,i,i,i
COc1cc(/C(O)=C(\C#N)c2nc3ccccc3[nH]2)cc(OC)c1OC,nt,38,i,i,i
COCC#Cc1cnc2c(c1)C(=O)N([C@H](C)CO)C[C@@H](C)[C@H](CN(C)C(=O)c1ccc(F)cc1)O2,nt,nt,nt,nt,i
N#Cc1cc2cc3c(cc2nc1SCC(=O)N1CCOCC1)OCO3,i,i,i,i,i
C=C(C)c1cccc(C(C)(C)NC(=O)N2CCN(CC)CC2)c1,i,i,i,i,i
COc1cccc(/C=C/c2nc(C#N)c(NCC(C)C)o2)c1,i,i,i,+,i
CSc1nc2ccccc2n1C(=O)NC1CCCCC1,i,i,i,i,i
COc1cc(C#Cc2c(-c3cncn3C)n(C)c3ccc(-c4ccc5[nH]ccc5c4)cc23)cc(OC)c1,i,i,i,46,i
O=C1c2cc(O)cc(O)c2C(=O)c2c1cc(O)c([C@@H](CO)CCO)c2O,i,i,20,i,i
O=Cc1ccc(N2CCCCCC2)cc1,i,34,i,i,i
Nc1cc(Cl)nc(N/N=C/c2ccccc2[N+](=O)[O-])n1,i,i,i,i,i
Cc1cc(=O)oc(C)c1C(=O)NCc1ccco1,i,i,i,i,i
COc1ccc(/C=C2\SC(N3CCCCC3)=NC2=O)cc1,i,47.4,i,i,i
O=C(N/N=C\c1ccc(COc2ccc([N+](=O)[O-])cc2)o1)c1ccc(Cl)cc1,i,42,i,i,i
CCOC(=O)N1CCC(NC(=O)c2ccc3c(c2)N(CC)CCS3)CC1,i,i,i,73,i
Cc1ccc(C(=O)N/N=C\c2ccc(-c3ccc([N+](=O)[O-])cc3)o2)cn1,i,i,i,i,nt
CC(C)N1CC2=C(OC(N)=C(C#N)C2c2cccnc2)/C(=C/c2cccnc2)C1 (stereo unspecified),i,i,i,i,43
Cc1ccc(/C=C2/SC(=S)N(c3ccc(S(=O)(=O)Nc4nccs4)cc3)C2=O)cc1,i,39,i,i,i
Cc1noc(C)c1NC(=O)N(C)C[C@H]1OCCCC[C@H](C)Oc2ccc(NC(=O)NC(C)C)cc2C(=O)N([C@H](C)CO)C[C@@H]1C,nt,nt,nt,nt,i
CCOC(=O)N1CCC(NC(=O)c2cc(-c3ccc(OC)cc3)nc3ccccc23)CC1,i,i,i,i,i
O=c1[nH]nc(N/N=C/c2ccc(Cl)cc2Cl)c(=O)[nH]1,i,38,i,i,i
